Source: PubChem (National Center for Advancing Translational Sciences (NCATS))
FBPA coupling cs = coupling enzyme interference in Giardia aldolase counter-screen. 0.67% of 290,000 active. activity change, negative = inhibition, % at 58.2 µM, hits read low. coupling enzyme system counterscreen, AmpLite Red fluorescence. AID 2472; in the data active = activity change below about -30%
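Counterscreen lacking aldolase: glyceraldehyde-3-phosphate coupling-enzyme reagent preincubated 10 min at RT with compound (at 57.5 uM final), then substrate/coupling system with AmpLite Red added; fluorescence read at 525/598 nm after 20 min RT.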
Sfp PPTase inh = blocks B. subtilis Sfp PPTase activity; 3.5% of 310,000 active; AID 1490; Biochemical Sfp PPTase activity, qHTS; Potency, µM, inactives show largest response in the series, negative = inhibition, usual class: inhibitors;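 also: the enzyme is Sfp with the accession as filed and its product quenches rhodamine fluorescence; potency is read from the fitted curve at half-maximal effect; 0% = enzyme reaction without inhibitor and -100% = no enzyme wells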
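Buffer: 50 mM Hepes-Na pH 7.6, 10 mM MgCl2, 0.01% Nonidet P-40, 0.01% BSA. Enzyme 15 nM, pre-exposed to compound 15 min; substrates then added and fluorescence change tracked over 30 min.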
Giardia killer = Giardia lamblia killing; Giardia lamblia trophozoite viability; activity change, % at 7.66 µM, hits read low; 0.15% of 340,000 active; in the data active = activity change below about -80%; inconclusive = between about -30% and that limit;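 also: parasites exposed to compound for two days anaerobically before the ATP read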
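Trophozoite viability was measured as ATP-dependent luminescence, read 15-30 min after reagent addition. Before that, parasites at 100 cells/well were exposed to compounds for 48 h, anaerobically, at 37 deg C.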
ELG1 repair inh = ELG1-dependent DNA repair inhibition; HEK293T ELG1-luciferase reporter, luminescence, 16 h; DNA damage induced by 5-fluorouridine; 2.3% of 330,000 active; Potency, µM (doses to about 46.1 µM), for inactives: top-dose activity change, negative = inhibition, usual class: inhibitors; AID 504467; also: potency is read from the fitted curve at half-maximal effect; nearly all actives have a fitted effect of over 55% in size
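Step one: seed 2,000 cells per well. Step two: pin-transfer compound or DMSO alongside 5-fluorouridine. Step three: incubate 16 hr, 37 °C, 5% CO2. Step four: add ONE-Glo, wait 30 min, read luminescence.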
* = called active by the depositor; ? = inconclusive; . = not tested or not shown. Hits are enriched below; roughly 5.5% of the tested compounds scored in any of these assays. Unless noted, calls follow the shape of the dose curve; as a rule, active = well fitted curve in the direction sought with a large enough effect; inconclusive = small, poorly fitted or top-dose-only effect, or another doubt; inactive = no such curve, though single readings can be large; an effect the other way counts as inactive or inconclusive. Unless noted, % is scaled to controls: 0 for no effect and ±100 for the full control effect.

SMILES | FBPA coupling cs | Sfp PPTase inh | Giardia killer | ELG1 repair inh
C=CCCCCCCCCCBr | 1 | 1% | . | .
CC(=O)N[C@@H](CCCNC(=N)N)C(=O)N[C@H](CC1CCCCC1)C(=O)N[C@@H]1CCC2SC[C@@H](C(=O)N[C@H](CCCNC(=N)N)C(=O)N[C@H](Cc3ccc(Cl)cc3)C(N)=O)N2C1=O (stereo not given in full) | 1 | -2% | . | .
CN(C(=O)CSC1=NCCS1)c1ccccc1 | 1 | 10% | 21 | -3%
CCc1nnc(NC(=O)C2CCCN(c3nc4ccccc4s3)C2)s1 (stereo not given) | 1 | 12% | 0 | ?
CCOC(=O)CNC(=O)c1sc2ncnc(N3CCc4ccccc4C3)c2c1C | -4 | -22% | 4 | 18µM*
CC1=C(C(=O)Nc2ccccc2)C(c2ccccc2[N+](=O)[O-])NC(=O)N1 (stereo not given) | -4 | 20µM* | 3 | ?
COc1ccc(C2(CNC(=O)c3cc(OC)c(OC)c(OC)c3)CCCC2)cc1OC | . | . | -17 | .
COc1cc(CCC(=O)Nc2ccc(C)c(S(=O)(=O)N(C)C)c2)cc(OC)c1OC | 4 | 10% | 9 | 9.2µM*
Cc1cc(C)n(CC(=O)NC2C(=O)N3C(C(=O)O)=C(CSc4nnc(C)s4)CSC23)n1 (stereo not given) | 1 | 56µM* | -28 | 22%
CC(=O)N1CCC2(CC1)CCN(C(=O)Nc1cccc(F)c1)CC2 | 0 | -13% | . | .
S=C(Nc1ccc2nc(-c3ccccn3)c(-c3ccccn3)nc2c1)N1CCOCC1 | -41* | ? | -15 | 6%
CC(C)(O)C1Cc2cc(/C=C/C(=O)O)c(O)cc2O1 (stereo not given) | 2 | 6.3µM* | -9 | ?
CN[C@H](CC(=O)O)C(=O)O | -4 | 100µM* | 27 | .
Cc1ccc(-c2csc(NC(=O)c3ccc4c(=O)n5c(nc4c3)CCCCC5)n2)cc1 | 1 | 14% | 17 | 2.9µM*
S=C(Nc1cccnc1)Nc1cccc2cnccc12 | -37* | 11µM* | -7 | -17%
N#Cc1cccc(-c2cc(-n3ccnc3)ncn2)c1 | -3 | -3% | . | .
CN(C)C(=O)CNc1n[nH]c(=S)[nH]c1=O | 0 | 20µM* | 5 | -2%
O=C(CNC(=O)c1ccc(F)cc1)N/N=C/c1cc(Br)ccc1OCc1ccccc1 | -5 | 10% | ? | ?
N=C(N)SCc1ncccc1O | 0 | -23% | -24 | -11%
COc1ccc(-c2cc(C(=O)N3CCN(c4ccccc4F)CC3)c3ccccc3n2)c(OC)c1 | -2 | 11% | 14 | 5.8µM*
CC(/C=C1\SC(=S)N(CC(=O)O)C1=O)=C\c1ccccc1 | 24 | -23% | 14 | ?
O=[N+]([O-])c1ccc(Nc2ccccc2)c2nonc12 | -1 | -8% | ? | ?
CCOCCCN1CN(Cc2ccco2)CNC1=S | 1 | 40µM* | -20 | ?
CC1CC(C)CN(S(=O)(=O)c2ccc(C(=O)Nc3nnc(-c4cccs4)o3)cc2)C1 (stereo not given) | 9 | -3% | 6 | 5.8µM*
O=[N+]([O-])c1ccccc1/C=N/n1c(-c2ccccc2)n[nH]c1=S | 0 | -13% | -2 | 2%
SMILES | FBPA coupling cs | Sfp PPTase inh | Giardia killer | ELG1 repair inh
CCC(C)NCCOCCOc1ccc(Cl)cc1Br (stereo not given) | 3 | 50µM* | 10 | 3%
CCOCCCNC(=O)CNC(=S)N(Cc1ccc(C)cc1)Cc1ccco1 | 0 | 40µM* | -4 | -8%
COc1ccc(CNC(=O)C(c2ccco2)N(C(=O)Cc2cccs2)c2cccnc2)cc1 (stereo not given) | 8 | 12% | -7 | -17%
O=C(CCl)NC(Cc1ccccc1)C(=O)OCC(=O)c1ccc(-c2ccccc2)cc1 (stereo not given) | . | . | -9 | .
COc1cccc(NC(=O)CN2CCN(C(=O)c3ccco3)CC2)c1 | . | 3% | -11 | -4%
O=C(CSc1ccccc1)Nc1ccc(N2CCOCC2)c(F)c1 | . | 15% | -1 | ?
CN(C)c1ccc(NC(=O)N2CCOCC2)cc1 | -32* | 40µM* | -2 | ?
COCCn1c(-c2ccc(-c3ccc([N+](=O)[O-])cc3Br)o2)nc2c1c(=O)[nH]c(=O)n2CC(C)C | -4 | 28µM* | 1 | 10µM*
CCOC(=O)C1CCCN(CC(=O)c2ccc(F)cc2)C1 (stereo not given) | 1 | 50µM* | -4 | -5%
Cc1ccccc1Nc1nc(N2CCOCC2)nc(N2CCOCC2)n1 | 2 | 15% | -2 | ?
CN1CCCN(C2C3CC4CC(C3)CC2C4)CC1 (stereo not given) | -10 | 79µM* | 22 | 0%
O=C(NC(=S)Nc1ccccc1N1CCCCC1)c1ccc(-c2cccc([N+](=O)[O-])c2)o1 | -1 | 7% | 4 | ?
O=C(c1[nH]nc2c1CCc1ccccc1-2)N1CCN(Cc2ccc3c(c2)OCO3)CC1 | 6 | 5% | -3 | 9.2µM*
CC1CCN(S(=O)(=O)c2ccc(NC(=O)CCNC(=O)c3ccc(Cl)cc3)cc2)CC1 | . | . | 2 | -5%
CN(C)c1oc(-c2ccccc2[N+](=O)[O-])nc1C#N | -30* | 10µM* | -21 | 1%
O=C(O)C(CCc1ccccc1)N1C(=O)c2ccccc2C1=O (stereo not given) | . | . | -16 | .
Nn1c(Cc2ccccc2F)n[nH]c1=S | 0 | ? | -4 | ?
CCOc1ccccc1NC(=S)N1CCN(c2ccccc2F)CC1 | -2 | 6% | 1 | 0%
Cc1ccc(-n2cc(CNCCn3nc(C)cc3C)c(-c3ccc(F)cc3)n2)cc1 | -12 | 45µM* | -14 | ?
O=C(N/N=C/C=C/c1ccco1)c1ccccc1Cl | -5 | 40µM* | 2 | ?
O=S(=O)(c1ccc(F)c(F)c1)N1CCC2(CC1)OCCO2 | . | 8% | 8 | -21%
Cn1c(Cc2ccccc2)nnc1SCC(=O)c1ccc(Br)s1 | -2 | 20µM* | 7 | 14%
O=C(O)C1C2CCC(CC2)C1C(=O)N1CCN(Cc2ccc(F)cc2)CC1 (stereo not given) | -2 | 35µM* | 17 | -2%
CCN(CC)CCCN(C(=O)c1ccc(F)cc1)c1nc(-c2ccc(OC)cc2)cs1 | 2 | -4% | -1 | -25%
COc1ccc(-c2csc3ncnc(NCCCO)c23)cc1 | 0 | 8% | -4 | 4.6µM*
SMILES | FBPA coupling cs | Sfp PPTase inh | Giardia killer | ELG1 repair inh
O=C(NCc1ccco1)C1CCN(C(=O)c2ccc([N+](=O)[O-])cc2)CC1 | 0 | 7% | -12 | 10%
CCc1cc(C(=O)OC)c(NC(=O)CCC(=O)O)s1 | 10 | 20µM* | -1 | 11%
COc1ccc(NC(=O)CC2CC3CCC2C3)cc1S(=O)(=O)N1CCOCC1 (stereo not given) | . | . | 12 | ?
N/C(=N\O)c1cn(Cc2ccccc2Cl)c2ccccc12 | -1 | 1% | 1 | -19%
O=C(O)c1ccc(-c2c3nc(c(-c4ccc(C(=O)O)cc4)c4ccc([n-]4)c(-c4ccc(C(=O)O)cc4)c4nc(c(-c5ccc(C(=O)O)cc5)c5ccc2[n-]5)C=C4)C=C3)cc1.[Mn+3] | -15 | -23% | . | .
CN1C(=O)c2cccc3c(S(=O)(=O)Nc4ccccc4F)ccc1c23 | -1 | 20% | -13 | ?
CC(=O)c1ccc(NC(=O)c2ccc([N+](=O)[O-])o2)cc1 | -4 | 20% | -101* | -4%
